Data as given in the supplement of paper PMC10849652.
Targets with a hit are over-represented here; the source holds about 7,900 in all. About 0.6% of all pairs of compound and target were hits.

compound: C1=CC(=C(C=C1Cl)C2=NC3=NC=CN=C3C(=N2)NC4=CC=NC=C4)F; assay: log2 fold change, soluble protein after heating vs DMSO (PISA); higher = thermal stabilisation; K562 cells, 10 uM, 30 min; active = over 0.2 and 3.5 SD of the protein, either way, in both replicates (recomputed)
Summary of the method: (§1)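 Soluble protein was defined as the supernatant after 21,000xg for 90 min. It came from K562 cells at 2×10^6 cells/mL given 10 μM compound for 30 min, heated in aliquots for 3 min across 48°C-58°C, pooled, and extracted in PBS with 0.5% NP-40 at 4°C, and was quantified by TMTpro 16plex LC-MS/MS with equalised channel sums. Thermal stability against control samples, from duplicates, is reported as log2 fold change.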

UniProt Q7Z3K3, sequence (Q7Z3K3 whole entry, looked up): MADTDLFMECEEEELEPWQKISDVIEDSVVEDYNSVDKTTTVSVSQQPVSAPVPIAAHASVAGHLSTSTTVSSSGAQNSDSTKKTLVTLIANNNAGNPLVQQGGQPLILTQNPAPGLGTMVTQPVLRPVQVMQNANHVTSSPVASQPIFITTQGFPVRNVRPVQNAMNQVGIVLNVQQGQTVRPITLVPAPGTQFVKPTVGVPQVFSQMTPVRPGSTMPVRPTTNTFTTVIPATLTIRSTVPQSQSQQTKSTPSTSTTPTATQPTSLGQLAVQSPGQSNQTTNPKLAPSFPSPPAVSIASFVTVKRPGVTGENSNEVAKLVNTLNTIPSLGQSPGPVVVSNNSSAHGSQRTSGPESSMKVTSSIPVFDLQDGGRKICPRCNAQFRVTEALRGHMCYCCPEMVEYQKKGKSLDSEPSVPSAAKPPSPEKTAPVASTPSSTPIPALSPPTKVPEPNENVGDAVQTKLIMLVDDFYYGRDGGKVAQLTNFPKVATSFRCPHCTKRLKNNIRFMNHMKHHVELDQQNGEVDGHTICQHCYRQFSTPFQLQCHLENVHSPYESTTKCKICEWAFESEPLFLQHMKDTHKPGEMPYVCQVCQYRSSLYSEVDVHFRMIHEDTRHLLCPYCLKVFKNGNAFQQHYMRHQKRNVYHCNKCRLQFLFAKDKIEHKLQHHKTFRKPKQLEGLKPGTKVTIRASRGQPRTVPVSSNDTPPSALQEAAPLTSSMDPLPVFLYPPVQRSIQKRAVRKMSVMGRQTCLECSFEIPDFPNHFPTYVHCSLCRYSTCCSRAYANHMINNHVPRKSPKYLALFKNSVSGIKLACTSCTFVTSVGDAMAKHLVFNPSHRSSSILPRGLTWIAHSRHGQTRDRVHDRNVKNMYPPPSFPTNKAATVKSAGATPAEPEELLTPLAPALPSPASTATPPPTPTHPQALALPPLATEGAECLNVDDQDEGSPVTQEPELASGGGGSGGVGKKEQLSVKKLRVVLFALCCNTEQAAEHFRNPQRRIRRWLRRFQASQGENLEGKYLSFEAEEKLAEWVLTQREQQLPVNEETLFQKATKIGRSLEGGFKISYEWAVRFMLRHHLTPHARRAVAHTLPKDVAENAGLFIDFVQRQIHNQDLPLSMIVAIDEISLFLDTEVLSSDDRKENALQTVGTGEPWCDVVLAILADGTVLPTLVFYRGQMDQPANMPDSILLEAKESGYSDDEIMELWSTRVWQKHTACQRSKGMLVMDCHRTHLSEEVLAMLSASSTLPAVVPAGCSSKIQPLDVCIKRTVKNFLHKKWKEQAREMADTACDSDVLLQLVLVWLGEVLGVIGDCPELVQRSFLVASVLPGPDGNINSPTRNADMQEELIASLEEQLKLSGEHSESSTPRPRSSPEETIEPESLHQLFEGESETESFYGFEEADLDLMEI
UniProt Q8NDX5, sequence (Q8NDX5 whole entry, looked up): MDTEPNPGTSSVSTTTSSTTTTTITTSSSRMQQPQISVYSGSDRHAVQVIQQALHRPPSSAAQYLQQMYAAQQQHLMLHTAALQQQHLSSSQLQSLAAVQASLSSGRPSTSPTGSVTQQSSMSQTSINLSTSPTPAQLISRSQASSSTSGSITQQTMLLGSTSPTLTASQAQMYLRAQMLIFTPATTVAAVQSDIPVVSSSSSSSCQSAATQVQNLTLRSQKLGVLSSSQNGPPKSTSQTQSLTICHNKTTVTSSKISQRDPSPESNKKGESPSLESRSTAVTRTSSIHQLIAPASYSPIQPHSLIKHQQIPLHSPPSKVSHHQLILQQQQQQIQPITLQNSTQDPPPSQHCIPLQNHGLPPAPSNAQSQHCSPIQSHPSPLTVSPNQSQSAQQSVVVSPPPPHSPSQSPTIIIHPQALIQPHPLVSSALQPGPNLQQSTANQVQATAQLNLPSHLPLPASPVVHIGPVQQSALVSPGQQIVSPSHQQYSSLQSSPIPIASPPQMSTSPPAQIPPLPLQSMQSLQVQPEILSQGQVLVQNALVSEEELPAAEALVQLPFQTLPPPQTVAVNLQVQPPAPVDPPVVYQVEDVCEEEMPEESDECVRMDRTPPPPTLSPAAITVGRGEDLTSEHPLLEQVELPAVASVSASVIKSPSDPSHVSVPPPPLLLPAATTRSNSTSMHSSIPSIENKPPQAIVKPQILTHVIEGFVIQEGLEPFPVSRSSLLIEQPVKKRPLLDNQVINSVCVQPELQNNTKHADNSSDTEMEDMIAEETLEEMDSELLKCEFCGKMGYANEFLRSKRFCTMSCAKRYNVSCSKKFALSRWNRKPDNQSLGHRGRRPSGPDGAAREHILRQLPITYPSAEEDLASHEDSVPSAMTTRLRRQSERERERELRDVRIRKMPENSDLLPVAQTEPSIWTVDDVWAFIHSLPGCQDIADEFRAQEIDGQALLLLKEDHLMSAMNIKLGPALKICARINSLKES
UniProt Q5JVF3, sequence (Q5JVF3 whole entry, looked up): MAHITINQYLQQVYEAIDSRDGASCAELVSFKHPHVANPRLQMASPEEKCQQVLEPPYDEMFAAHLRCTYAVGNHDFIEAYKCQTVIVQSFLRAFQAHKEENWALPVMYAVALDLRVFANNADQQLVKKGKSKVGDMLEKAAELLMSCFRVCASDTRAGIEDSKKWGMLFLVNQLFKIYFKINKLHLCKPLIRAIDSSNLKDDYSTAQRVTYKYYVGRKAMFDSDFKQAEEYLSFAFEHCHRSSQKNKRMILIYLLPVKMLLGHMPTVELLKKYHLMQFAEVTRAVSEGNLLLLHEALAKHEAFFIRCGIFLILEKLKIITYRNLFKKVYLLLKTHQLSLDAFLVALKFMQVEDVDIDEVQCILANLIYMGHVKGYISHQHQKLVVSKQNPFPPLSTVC
UniProt Q9BZL4, sequence (Q9BZL4 whole entry, looked up): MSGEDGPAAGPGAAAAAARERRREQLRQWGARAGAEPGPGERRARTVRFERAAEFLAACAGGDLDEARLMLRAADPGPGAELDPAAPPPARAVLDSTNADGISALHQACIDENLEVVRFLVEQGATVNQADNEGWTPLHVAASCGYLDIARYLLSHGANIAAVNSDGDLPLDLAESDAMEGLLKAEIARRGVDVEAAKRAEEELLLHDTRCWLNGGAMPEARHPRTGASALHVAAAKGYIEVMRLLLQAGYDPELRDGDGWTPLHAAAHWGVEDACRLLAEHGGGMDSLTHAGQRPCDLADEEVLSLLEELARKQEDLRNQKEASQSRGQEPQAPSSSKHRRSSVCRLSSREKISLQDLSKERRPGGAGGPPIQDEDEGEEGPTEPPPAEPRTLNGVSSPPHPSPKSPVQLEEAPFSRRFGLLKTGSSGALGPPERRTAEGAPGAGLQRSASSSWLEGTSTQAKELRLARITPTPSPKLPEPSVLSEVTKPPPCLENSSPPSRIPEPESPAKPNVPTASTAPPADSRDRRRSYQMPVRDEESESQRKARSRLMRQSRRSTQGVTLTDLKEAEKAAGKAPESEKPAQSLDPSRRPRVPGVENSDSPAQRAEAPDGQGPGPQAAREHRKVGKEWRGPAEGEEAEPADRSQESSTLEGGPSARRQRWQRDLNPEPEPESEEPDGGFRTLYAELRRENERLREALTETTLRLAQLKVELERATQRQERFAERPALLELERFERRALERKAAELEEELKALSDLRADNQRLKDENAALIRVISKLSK
UniProt P41247, sequence (P41247 whole entry, looked up): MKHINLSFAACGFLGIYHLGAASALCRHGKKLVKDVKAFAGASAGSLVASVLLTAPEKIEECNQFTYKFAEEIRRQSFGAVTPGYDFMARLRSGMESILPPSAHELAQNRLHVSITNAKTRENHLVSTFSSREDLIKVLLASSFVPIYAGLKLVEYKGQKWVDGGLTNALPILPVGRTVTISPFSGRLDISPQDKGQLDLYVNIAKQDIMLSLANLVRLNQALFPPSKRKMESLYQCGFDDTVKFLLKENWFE
UniProt Q8N2W9, sequence (Q8N2W9 whole entry, looked up): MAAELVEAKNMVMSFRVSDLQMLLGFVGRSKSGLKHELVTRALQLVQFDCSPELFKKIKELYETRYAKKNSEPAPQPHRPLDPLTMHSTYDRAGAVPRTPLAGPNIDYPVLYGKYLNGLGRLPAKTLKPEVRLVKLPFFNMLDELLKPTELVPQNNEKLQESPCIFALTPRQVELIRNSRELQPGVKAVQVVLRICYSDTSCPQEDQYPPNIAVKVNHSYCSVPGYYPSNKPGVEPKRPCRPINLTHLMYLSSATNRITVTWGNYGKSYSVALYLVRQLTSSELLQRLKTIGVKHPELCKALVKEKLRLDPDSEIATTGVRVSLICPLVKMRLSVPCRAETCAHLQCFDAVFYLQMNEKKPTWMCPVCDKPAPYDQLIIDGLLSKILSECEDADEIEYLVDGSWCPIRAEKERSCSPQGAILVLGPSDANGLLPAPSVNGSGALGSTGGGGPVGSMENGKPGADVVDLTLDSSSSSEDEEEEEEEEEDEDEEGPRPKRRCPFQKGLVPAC
UniProt Q15173, sequence (Q15173 whole entry, looked up): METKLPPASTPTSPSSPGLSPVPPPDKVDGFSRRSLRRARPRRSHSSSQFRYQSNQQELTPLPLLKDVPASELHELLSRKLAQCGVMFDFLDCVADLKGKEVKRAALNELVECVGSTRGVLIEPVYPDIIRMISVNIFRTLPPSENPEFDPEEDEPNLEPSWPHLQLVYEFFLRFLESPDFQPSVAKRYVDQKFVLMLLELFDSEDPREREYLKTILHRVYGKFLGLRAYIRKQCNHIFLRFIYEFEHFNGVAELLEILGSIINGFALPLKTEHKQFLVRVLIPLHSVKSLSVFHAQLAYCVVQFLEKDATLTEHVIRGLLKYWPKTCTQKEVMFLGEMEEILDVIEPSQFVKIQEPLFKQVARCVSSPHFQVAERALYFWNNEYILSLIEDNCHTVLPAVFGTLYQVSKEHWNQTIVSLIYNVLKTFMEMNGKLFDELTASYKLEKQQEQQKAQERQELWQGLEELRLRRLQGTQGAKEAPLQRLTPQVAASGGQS
UniProt Q68D20, sequence (Q68D20 whole entry, looked up): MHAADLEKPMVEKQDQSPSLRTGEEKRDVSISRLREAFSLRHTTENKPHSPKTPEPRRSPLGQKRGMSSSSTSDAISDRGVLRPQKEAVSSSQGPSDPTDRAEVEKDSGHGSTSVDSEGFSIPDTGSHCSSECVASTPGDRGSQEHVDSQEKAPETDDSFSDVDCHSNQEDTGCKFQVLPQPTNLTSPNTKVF

log2 fold change, inactive:
PPP1R12C (UniProt Q9BZL4) -0.011
POLB (UniProt P06746) -0.186
PRKD2 (UniProt M0R346) -0.066
PCID2 (UniProt Q5JVF3) -0.088
PSMC3 (UniProt E9PLG2) -0.437
PMS2CL (UniProt Q68D20) 0.094
POGZ (UniProt Q7Z3K3) 0.044
PCNX1 (UniProt Q96RV3) 0.036
PIAS4 (UniProt Q8N2W9) 0.061
PKM isoform 2 (UniProt P14618) 0.075
PGK2 (UniProt P07205) -0.082
PEX5 isoform 4 (UniProt P50542) -0.036
PHC3 isoform 7 (UniProt Q8NDX5) 0.24

compound: C1=CC(=CC=C1C2=NC3=C(N2)C=C(C=C3)C(=O)N)OC4=CC=C(C=C4)Cl; assay: as above
Summary of the method: as §1

log2 fold change, inactive:
PPP1R12C (UniProt Q9BZL4) -0.059
PDE4DIP (UniProt E9PS60) -0.175
PI4K2B (UniProt Q8TCG2) 0.065
PPP1R12B isoform 6 (UniProt O60237) 0.001
POLB (UniProt P06746) 0.094
PRKD3 (UniProt O94806) 0.013
PUM1 (UniProt Q14671) 0.15
PHRF1 (UniProt Q9P1Y6) 0.082
PTK2B (UniProt Q14289) 0.059
PSMC1 (UniProt G3V4X1) -0.001
PCID2 (UniProt Q5JVF3) -0.021
POGZ (UniProt Q7Z3K3) 0.033
PRKX (UniProt P51817) 0.035
PTEN isoform 2 (UniProt P60484) 0.061
PPP2R5C isoform 2 (UniProt Q13362) -0.02
PNPLA4 (UniProt P41247) -0.176
PEX5 isoform 4 (UniProt P50542) 0.076
PCBP2 (UniProt F8VZX2) -0.077
PHC3 isoform 7 (UniProt Q8NDX5) -0.002
PPP2R5B (UniProt Q15173) -0.05
